Experimental data reported in PubChem BioAssay AID1628 (Sanford-Burnham Center for Chemical Genomics, 2009).
Among all 190,000 compounds or so, about 930 (0.49%) were called active.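 How the source made its calls: active means z-score of insulin promoter reporter brightness in nuclei below -3 at 5 µM, with at least 500 cells counted; inconclusive means wells with under 500 cells, flagged as toxic or sparse; inactive means the rest.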 Some of the results follow. Potency and affinity values are given separately.

Test: insulin promoter down-regulators in MIN6 cells, imaging, high-content screening, mouse beta cells (AID 1628)
Settings: MIN6 insulin promoter GFP reporter, at 5 µM, hits give low values

Structure (SMILES)	z-score
O=[N+]([O-])c1ccc(Cc2nnc(-c3ccccc3Cl)o2)cc1	2.55 (inactive)
CC(=O)C1=C(C)NC(SCC(=O)c2ccc(Cl)c(Cl)c2)=C(C#N)C1c1ccco1 (stereo not given)	3.16 (inactive)
NS(=O)(=O)c1ccc(NC=C2C(=O)OC3(CCCCC3)OC2=O)cc1	3.78 (inactive)
CC(C)CCn1nc(C(=O)Nc2nc3c(s2)CCCC3)c2ccccc2c1=O	-3.57 (active)
C[C@@H](C(=O)Nc1ccc2ccccc2c1)[C@H]1C[C@]1(C)[C@H](NC(=O)c1cnccn1)c1ccccc1	-4.74 (active)
Cc1cc(C)c(C(=O)O)c(CC(C)(C)C(=O)O)c1	3.14 (inactive)
Cc1nn(Cc2ccccc2Cl)c2sc(C(=O)NCCCn3ccnc3)cc12	-4.53 (active)
O=C(CCSc1ccc(Cl)cc1)NN=C1CCCCCC1	3.37 (inactive)
CCN1CC=C2C(C#N)=C(N)C(C#N)(C#N)C(CCc3ccccc3)C2C1 (stereo not given)	13.8 (inactive)
CCCCn1c(SCC(=O)O)nc2ccccc21	3.5 (inactive)
CCCCn1c(CCC(=O)O)nc2cc(S(=O)(=O)N(C)C)ccc21	-3.06 (active)
CCOC(=O)CC1C(=O)NCCN1c1nc2c(C)cccn2c(=O)c1/C=C1\SC(=S)N(CC(C)C)C1=O (stereo not given)	16.9 (inactive)
CCCCN(CC)CCNC(=O)c1cc2c(C)nc3ccccc3c2o1	0.65 (inactive)
N=c1c2c(n(Cc3ccc(F)cc3)c3c1CCC3)CCC2	-5.9 (active)
COC(=O)c1cn(NC(=O)/C=C/c2cc(OC)ccc2OC)c(=O)c2ccccc12	-3.15 (active)
O=C(COC(=O)Cn1cnc2ccccc2c1=O)Nc1cc(Cl)ccc1[N+](=O)[O-]	-4.27 (active)
Cc1oc(C)c2c(=O)ccc3c(c12)OC(N)=C(C#N)C3c1ccccc1Cl (stereo not given)	6.29 (inactive)
N#C/C(=C/c1ccc(N2CCOCC2)o1)c1nc2ccccc2[nH]1	15 (inactive)
Cc1ccc(C(=O)NN2C(=O)/C(=C/c3cn(C)c4ccccc34)SC2=S)cc1	4.98 (inactive)
O=C(Nc1nc2ccccc2n1CCN1CCOCC1)c1ccc(COc2ccccc2Br)o1	-3.48 (active)

Structure (SMILES)	z-score
Brc1ccc(Oc2nsnc2N2CCOCC2)cc1	3.88 (inactive)
COC(=O)c1ccc(Cl)c(-c2ccc(/C=N/NC(=O)Nc3ccccc3)o2)c1	-3.3 (active)
N#C/C(=C\c1ccc(N2CCOCC2)o1)c1nc2ccccc2[nH]1	8.22 (inactive)
CCn1c(COc2ccc(=O)n(-c3ccccc3)n2)nnc1SCc1ccccc1C	-4.23 (active)
O=C(NCc1ccccn1)c1ccc(Cn2cc(Br)cn2)o1	-3.96 (active)
OCCC1CN(Cc2cccn2-c2ncccn2)CCN1CCc1ccccc1 (stereo not given)	-3.43 (active)
COc1cc2c3nnc(-c4ccc(F)cc4)c-3cn(Cc3ccccc3)c2cc1OC	3.81 (inactive)
CCN1/C(=C/C(C)=C/c2sc3ccccc3[n+]2CC)Sc2ccccc21	-3.52 (active)
O=C(Nc1ccccc1)Nc1ccc(-n2ccc(C(F)(F)F)n2)cc1	-3.4 (active)
Cc1nc2c(c(=O)n1Cc1ccccc1Cl)c1nc3ccccc3nc1n2Cc1ccco1	-5.21 (active)
CCOc1ccc(C2C(C#N)=C(N)SC(N)=C2C#N)c(OCC)c1	-3.06 (active)
CC(C)COC(=O)c1nnsc1NC(=O)Nc1ccccc1	-3.85 (active)
CCOc1cc(NC(=O)c2ccco2)c(OCC)cc1NC(=O)c1cc(OC)c(OC)c(OC)c1	-3.03 (active)
C1=C(c2ccccc2)Nc2nnnn2C1	3.1 (inactive)
COc1ccc(N=c2oc3c(OC)cccc3cc2C(=O)NCc2ccco2)c(OC)c1	-3.31 (active)
CN(C)c1ccc(/C=C/c2ccc3ccccc3n2)cc1	7.29 (inactive)
Cc1nn(C)cc1CNC(=O)c1cc2n(n1)C(C(F)(F)F)CC(c1cccs1)N2 (stereo not given)	-3.69 (active)
CN1c2ccccc2N(C)C1c1c(O)ccc2ccccc12	1 (inactive)
COc1ccc(C2C(=O)c3ccccc3C2=O)cc1OC	3.02 (inactive)
O=C(Oc1ccc2ccccc2c1)c1ccco1	-0.59 (inactive)

Structure (SMILES)	z-score
Cn1cc(C(N)=O)c2ccccc21	0.12 (inactive)
N#CCCn1cc(C(CC(=O)c2ccc(Br)cc2)C(=O)O)c2ccccc21 (stereo not given)	-4.89 (active)
COc1cccc(-n2nnc3c(=O)n(CC(=O)OCc4ccccc4)cnc32)c1	1.01 (inactive)
O=C(NC1CC1)C1CCCN1C(=O)NC1CCCCC1 (stereo not given)	2.65 (inactive)
CCCOC(=O)C1=C(C)NC2=C(C(=O)CCC2)C1c1cccc(OC)c1OC (stereo not given)	-0.62 (inactive)
COc1ccc2c(=O)c(-c3ccccc3)coc2c1	-0.45 (inactive)
Fc1ccc(OCCOCCNCC2CCCO2)cc1 (stereo not given)	1.23 (inactive)
CC(=O)N1CCOCCOCCN(C(C)=O)CCOCC1	2.13 (inactive)
O=C(NCCCN1CCCCCC1)C1CC(=O)N(C2CCCC2)C1 (stereo not given)	4.02 (inactive)
CN(C)c1ccc(/C=C(/C#N)C(=O)NCc2ccccc2)o1	16.1 (inactive)
Cc1cccc(N2CCCn3c2nc2c3c(=O)n(CCN3CCOCC3)c(=O)n2C)c1	-3.6 (active)
Cc1ccccc1NC(=O)c1cc(C(=O)c2cc(Cl)ccc2O)cn(-c2ccccc2C)c1=O	-3.14 (active)
Cc1ccc(NS(=O)(=O)c2ccc(CCC(=O)O)cc2)cc1	1.37 (inactive)
CCC(c1nnnn1CCc1ccccc1)N(Cc1ccco1)Cc1cc2cccc(C)c2[nH]c1=O (stereo not given)	-3.08 (active)
CCOC(=O)N1CCN(C(=O)c2cc(S(=O)(=O)N3CCCC3)cn2C)CC1	3.05 (inactive)
CCOc1ccccc1OCCCCCc1c(C)n[nH]c1C	-3.04 (active)
CCN1C(=O)/C(=C/c2ccc(N3CCCC3)cc2)NC1=S	15.8 (inactive)
COc1cc(/C=N/N=C(\N)c2nonc2N)cc(OC)c1OC	3.59 (inactive)
CCCCCCc1cc2cc(-c3nnc(-c4ccccc4OC)o3)c(=O)oc2cc1O	8.91 (inactive)
CCC1COC(c2cccn2Cc2ccc(Cl)cc2)=N1 (stereo not given)	2.5 (inactive)
